Measured values reported in PubChem BioAssay (Tox21).
Results filed as inconclusive are left out. Active and inactive are the calls of the source. Unless noted, calls come from the whole dose curve.

Legend:
[1] = Nuclear factor erythroid 2-related factor 2/antioxidant responsive element (Nrf2/ARE) small molecule agonists: qHTS cell viability counter screen in human keratinocytes (AID 1919968; active = well fitted curve in the direction sought with a large enough effect in the repeat runs; an effect the other way counts as inactive or inconclusive; note: nearly all actives have a fitted effect of over 55% in size)
In short: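 Cytotoxicity was multiplexed with the Nrf2/ARE luciferase assay in the same wells. Stably transfected HaCaT keratinocytes were treated with test compounds for 23 h at 37 C. Cell viability was then measured by CellTiter-Fluor fluorescence.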

[2] = Nuclear factor erythroid 2-related factor 2/antioxidant responsive element (Nrf2/ARE) small molecule agonists: luciferase reporter gene qHTS assay in human keratinocytes (AID 1919969); note: nearly all actives have a fitted effect of over 35% in size
[3] = target: Gonadotropin-releasing hormone receptor (Homo sapiens) (UniProt P30968); assay: Human gonadotropin-releasing hormone receptor (GnRHR) small molecule agonists, calcium flux assay in GnRHR-HEK293 cells (AID 1920063); note: nearly all actives have a fitted effect of over 35% in size
Chain of Gonadotropin-releasing hormone receptor (Homo sapiens) (P30968 whole entry, looked up): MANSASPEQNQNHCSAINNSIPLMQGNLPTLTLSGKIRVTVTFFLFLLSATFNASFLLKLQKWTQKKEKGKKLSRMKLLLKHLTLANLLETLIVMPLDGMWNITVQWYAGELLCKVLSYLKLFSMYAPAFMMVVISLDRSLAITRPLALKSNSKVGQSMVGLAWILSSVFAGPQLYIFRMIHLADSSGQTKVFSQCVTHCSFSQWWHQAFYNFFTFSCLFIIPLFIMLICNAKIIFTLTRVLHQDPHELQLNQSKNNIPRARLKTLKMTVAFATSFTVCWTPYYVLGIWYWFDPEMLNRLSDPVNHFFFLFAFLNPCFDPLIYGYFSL
In short: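 Agonist activity was measured as intracellular calcium flux in HEK293 cells engineered to stably express human GnRHR. After dye loading for 1 hour at 37 C, compounds in DMSO were added and fluorescence was followed for 3 minutes.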

[4] = target: KiSS-1 receptor (Homo sapiens) (UniProt Q969F8); assay: Human kisspeptin (KISS1R) small molecule agonists, calcium flux assay in KISS1R-HEK293 cells (AID 1920064; active = well fitted curve in the direction sought with a large enough effect in the repeat runs; an effect the other way counts as inactive or inconclusive)
Chain of KiSS-1 receptor (Homo sapiens) (Q969F8 whole entry, looked up): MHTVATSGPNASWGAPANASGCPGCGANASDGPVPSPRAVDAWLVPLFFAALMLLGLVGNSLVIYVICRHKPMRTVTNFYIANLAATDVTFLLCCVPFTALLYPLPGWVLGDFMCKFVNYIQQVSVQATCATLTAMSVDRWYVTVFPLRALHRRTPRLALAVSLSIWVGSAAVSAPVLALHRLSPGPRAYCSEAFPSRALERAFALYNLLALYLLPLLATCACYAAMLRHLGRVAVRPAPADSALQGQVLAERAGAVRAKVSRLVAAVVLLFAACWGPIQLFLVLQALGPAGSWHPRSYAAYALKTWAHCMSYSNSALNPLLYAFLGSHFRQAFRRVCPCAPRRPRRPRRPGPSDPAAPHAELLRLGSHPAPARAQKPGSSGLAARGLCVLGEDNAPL
In short: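 Agonist activity is monitored as intracellular calcium rise in engineered HEK293 cells carrying human KISS1R. Cells are dye-loaded for 1 h at 37 C before compound addition, and fluorescence is recorded for 3 min.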

[5] = G protein-coupled receptor (GPCR) small molecule agonists, calcium flux assay: HEK293 wild type cell line counter screen (AID 1920065)
In short: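 Seed cells, incubate 18 h (37 C, 5% CO2); add calcium dye, 1 h at 37 C; pin-transfer compounds, ATP control or DMSO; read fluorescence 480/540 nm each second for 3 min.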

[6] = p53 small molecule agonists, cell-based qHTS assay with human liver microsomes: qHTS cell viability counter screen (AID 1963579); note: nearly all actives have a fitted effect of over 45% in size
In short: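 Viability of p53RE-bla cells is measured as CellTiter-Glo luminescence following a 16 h, 37 C incubation with compound, liver microsomes from human donors and NADPH.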

[7] = p53 small molecule agonists, cell-based qHTS assay with rat liver microsomes: qHTS cell viability counter screen (AID 1963580); note: nearly all actives have a fitted effect of over 45% in size
In short: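 Luminescent ATP readout (CellTiter-Glo, 30 min at room temperature) reports viability of p53RE-bla HCT-116 cells after 16 h at 37 C with test compounds under metabolic activation by rat liver microsomes and NADPH at 0.5 mg/mL final each.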

[8] = p53 small molecule agonists, cell-based qHTS assay: qHTS cell viability counter screen (AID 1963581); note: nearly all actives have a fitted effect of over 45% in size
In short: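 Viability was counter-screened in parallel with the p53 agonist reporter by measuring intracellular ATP luminescence in the same HCT-116 p53RE-bla wells after 16 h compound treatment at 37 C.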

[9] = p53 small molecule agonists, cell-based qHTS assay (AID 1963582; active = well fitted activation curve with a large enough effect in the signal ratio in the repeat runs, not every such curve was filed as active; the % refers to the signal ratio)
In short: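 Cells carrying a p53-responsive bla reporter are treated with test compounds for 16 h at 37 C; beta-lactamase activity is then detected with LiveBLAzer B/G FRET substrate after 2 h at room temperature.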

[10] = target: 5-hydroxytryptamine receptor 2A (Homo sapiens) (UniProt P28223); assay: 5-hydroxytryptamine receptor 2A (HTR2A) small molecule antagonists, cell-based qHTS assay (AID 1963586); note: nearly all actives have a fitted effect of over 45% in size
Chain of 5-hydroxytryptamine receptor 2A (Homo sapiens) (P28223 whole entry, looked up): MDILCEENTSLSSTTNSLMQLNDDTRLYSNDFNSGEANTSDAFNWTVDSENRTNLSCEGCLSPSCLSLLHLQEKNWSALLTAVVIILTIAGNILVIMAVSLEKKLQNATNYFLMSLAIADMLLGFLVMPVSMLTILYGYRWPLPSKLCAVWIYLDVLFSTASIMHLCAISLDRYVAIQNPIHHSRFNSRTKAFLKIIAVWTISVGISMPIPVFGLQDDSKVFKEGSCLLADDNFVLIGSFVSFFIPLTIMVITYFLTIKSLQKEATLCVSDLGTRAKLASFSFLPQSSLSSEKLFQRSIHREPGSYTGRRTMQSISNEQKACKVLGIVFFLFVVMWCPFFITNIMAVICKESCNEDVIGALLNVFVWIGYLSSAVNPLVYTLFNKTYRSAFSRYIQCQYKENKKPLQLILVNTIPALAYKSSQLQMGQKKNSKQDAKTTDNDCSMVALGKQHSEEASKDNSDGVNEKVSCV
In short: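 CHO cells stably expressing human HTR2A were plated for 18 h at 37 C, then loaded with calcium dye for 1 h. Compounds were preincubated 5 min at room temperature before DOI (4 nM solution) was added. Kinetic fluorescence was read for 3 min.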

[11] = target: 5-hydroxytryptamine receptor 2A (Homo sapiens) (UniProt P28223); assay: 5-hydroxytryptamine receptor 2A (HTR2A) small molecule agonists, cell-based qHTS assay (AID 1963587); note: nearly all actives have a fitted effect of over 30% in size
In short: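 HTR2A-CHO cells, plated 18 h at 37 C/5% CO2, dye-loaded 1 h at 37 C; compounds in DMSO added by pin tool (agonist mode). Intracellular calcium flux read as kinetic fluorescence on FDSS over 2 min at 1 s intervals.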

[12] = target: Muscarinic acetylcholine receptor M1 (Homo sapiens) (UniProt P11229); assay: Cholinergic receptor muscarinic 1 (CHRM1) small molecule antagonists, cell-based qHTS assay (AID 1963588); note: nearly all actives have a fitted effect of over 40% in size
Chain of Muscarinic acetylcholine receptor M1 (Homo sapiens) (P11229 whole entry, looked up): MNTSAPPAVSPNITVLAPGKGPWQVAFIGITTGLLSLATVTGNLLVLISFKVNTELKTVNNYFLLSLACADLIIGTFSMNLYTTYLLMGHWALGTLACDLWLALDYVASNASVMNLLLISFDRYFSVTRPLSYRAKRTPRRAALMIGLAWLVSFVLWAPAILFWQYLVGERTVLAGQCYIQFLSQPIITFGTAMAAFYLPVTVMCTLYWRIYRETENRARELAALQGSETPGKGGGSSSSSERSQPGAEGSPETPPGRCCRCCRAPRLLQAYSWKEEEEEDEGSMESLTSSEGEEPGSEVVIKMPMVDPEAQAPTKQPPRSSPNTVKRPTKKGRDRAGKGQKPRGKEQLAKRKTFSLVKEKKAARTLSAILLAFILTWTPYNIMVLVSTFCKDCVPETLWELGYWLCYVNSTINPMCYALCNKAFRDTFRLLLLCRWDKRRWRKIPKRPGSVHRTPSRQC
In short: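 Compounds were tested at 15 concentrations in three independent runs. Dye-loaded CHRM1-CHO cells were exposed 5 min at room temperature before stimulation by acetylcholine added at 50nM. Intracellular calcium was read kinetically on FDSS for 3 min.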

[13] = target: Muscarinic acetylcholine receptor M1 (Homo sapiens) (UniProt P11229); assay: Cholinergic receptor muscarinic 1 (CHRM1) small molecule agonists, cell-based qHTS assay (AID 1963589); note: nearly all actives have a fitted effect of over 35% in size
In short: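 Cells were plated and incubated 18 h at 37 C/5% CO2, loaded with calcium dye for 1 h at 37 C, then treated with compounds in DMSO. Fluorescence was recorded kinetically at 1 sec intervals.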

[14] = cAMP Responsive Elements (CRE) small molecule agonists, cell-based qHTS assay (AID 1963590)
In short: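 Cells carrying a CRE-driven beta-lactamase reporter (HEK 293T) are seeded, incubated overnight (18 h), and treated with test compounds for 3 h at 37 C; reporter activity is then detected with a FRET substrate after 2 h at room temperature.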

[15] = target: Beta-2 adrenergic receptor (Homo sapiens) (UniProt P07550); assay: Adrenergic beta2 receptor (ADRB2) small molecule antagonists, cell-based qHTS assay (AID 1963592); note: series mostly up to about 92 µM; nearly all actives have a fitted effect of over 50% in size
Chain of Beta-2 adrenergic receptor (Homo sapiens) (P07550 whole entry, looked up): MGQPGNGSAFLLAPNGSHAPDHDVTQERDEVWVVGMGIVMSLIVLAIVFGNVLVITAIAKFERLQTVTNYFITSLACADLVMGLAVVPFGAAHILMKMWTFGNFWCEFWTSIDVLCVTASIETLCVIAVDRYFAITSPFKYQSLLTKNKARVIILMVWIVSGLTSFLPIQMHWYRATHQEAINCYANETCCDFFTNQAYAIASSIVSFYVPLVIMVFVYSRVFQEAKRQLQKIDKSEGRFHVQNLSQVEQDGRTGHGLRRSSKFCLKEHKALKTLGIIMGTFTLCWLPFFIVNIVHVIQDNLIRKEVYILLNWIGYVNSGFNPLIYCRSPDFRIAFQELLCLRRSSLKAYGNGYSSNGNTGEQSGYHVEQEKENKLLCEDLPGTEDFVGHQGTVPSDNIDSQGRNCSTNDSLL
In short: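 Assay format: CHO-ADRB2 cells, 18-20hr seeding at 37C/5% CO2, then compound plus 1nM isoproterenol agonist mix for 0.5hr RT. Homogeneous time-resolved fluorescence cAMP detection after 1hr, expressed as 665/615 nm ratio.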

[16] = target: D(2) dopamine receptor (Homo sapiens) (UniProt P14416); assay: Dopamine D2 receptor (DRD2) small molecule antagonists, cell-based qHTS assay (AID 1963595; active = well fitted inhibition curve with a large enough effect in the signal ratio in the repeat runs, with a control signal flat; the % refers to the signal ratio)
Chain of D(2) dopamine receptor (Homo sapiens) (P14416 whole entry, looked up): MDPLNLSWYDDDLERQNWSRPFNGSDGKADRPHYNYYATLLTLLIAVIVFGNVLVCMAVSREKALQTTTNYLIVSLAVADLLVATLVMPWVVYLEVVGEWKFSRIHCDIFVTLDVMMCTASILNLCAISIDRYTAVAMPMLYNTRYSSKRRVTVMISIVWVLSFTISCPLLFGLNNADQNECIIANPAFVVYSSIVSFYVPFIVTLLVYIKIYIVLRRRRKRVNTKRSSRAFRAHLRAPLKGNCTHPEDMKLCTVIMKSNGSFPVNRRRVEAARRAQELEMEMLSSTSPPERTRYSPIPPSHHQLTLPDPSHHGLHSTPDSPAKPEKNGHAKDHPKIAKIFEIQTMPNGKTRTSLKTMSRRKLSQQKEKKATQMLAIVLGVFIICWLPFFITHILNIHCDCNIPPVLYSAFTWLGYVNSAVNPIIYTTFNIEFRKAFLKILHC
In short: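 Cells were plated and grown for 24 h at 37 °C. Ro20-1724 (0.1 mM final) went in first, then compound for 10 min. NKH477 (200 nM) with quinpirole (12 nM) followed for 30 min at RT, then HTRF detection reagents for 1 h.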

[17] = cAMP Responsive Elements (CRE) small molecule antagonists, cell-based qHTS assay (AID 1963591; active = well fitted inhibition curve with a large enough effect in the signal ratio in the repeat runs, not every such curve was filed as active; the % refers to the signal ratio)
In short: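 Cells (CRE-bla HEK 293T, DMEM with 10% dialyzed FBS and 25 mM HEPES) are seeded and incubated 18 h. Compounds are added with NKH477 agonist at 0.25 uM final for 3 h, then FRET substrate for 2 h.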

[18] = target: Beta-2 adrenergic receptor (Homo sapiens) (UniProt P07550); assay: Adrenergic beta2 receptor (ADRB2) small molecule agonists, cell-based qHTS assay (AID 1963593);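 note: CHO cells stably overexpressing human ADRB2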
In short: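 CHO cells stably over-expressing ADRB2 were plated overnight at 37C, then dosed with compounds plus a stimulation mix containing 100uM IBMX and 25uM Ro-20-1724 for 0.5hr at room temperature. cAMP was measured by HTRF competition, 1hr.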

[19] = target: D(2) dopamine receptor (Homo sapiens) (UniProt P14416); assay: Dopamine D2 receptor (DRD2) small molecule agonists, cell-based qHTS assay (AID 1963594); note: nearly all actives have a fitted effect of over 35% in size
In short: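 HEK293 cells stably expressing DRD2 were cultured 24 h at 37 C, then given Ro20-1724 (0.1 mM final) and compounds for 10 min at room temperature. NKH477 (200nM) was then added for 30 min. cAMP was read by HTRF.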

[20] = p53 small molecule agonists, cell-based qHTS assay with rat liver microsomes (AID 1963578)
In short: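 Quantitative HTS of the Tox21 10K library: p53RE-bla cells, rat liver microsomes plus NADPH at 0.5 mg/mL final each, 16 h at 37 C, beta-lactamase fluorescence detection.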
% is set by controls: 0 for no effect and ±100 for the full control effect.

C=C1c2cccc(O)c2C(O)=C2C(=O)[C@]3(O)C(O)=C(C(N)=O)C(=O)[C@@H](N(C)C)[C@@H]3[C@@H](O)[C@H]12
inactive: Potency [1] | Potency [2] | Potency [3] | Potency [4] | Potency [5] | Potency [6] | Potency [7] | Potency [8] | Potency [9] | Potency [10] | Potency [11] | Potency [12] | Potency [13] | Potency [14] | Potency [15] | Potency [16]

CN(C)CCCN(C)C
inactive: activity change, negative = cytotoxicity [1] 3.36% [at 8.39 µM] | activity, positive = activation [2] -12.5% [at 8.39 µM] | activity change [3] -0.775% [at 5.22 µM, stronger effect = higher value] | activation [4] -0.798% [at 6.97 µM] | activation [5] -1.22% [at 5.23 µM] | activity change, negative = cytotoxicity [6] -2.9% [at 5.99 µM] | activity change, negative = cytotoxicity [7] 0.34% [at 5.99 µM] | activity change, negative = cytotoxicity [8] -23% [at 5.99 µM] | activation [9] 3.48% [at 5.99 µM] | activity, negative = inhibition [10] 12.1% [at 5.62 µM] | activation [11] -0.769% [at 7.02 µM] | activity, negative = inhibition [12] 1.9% [at 5.58 µM] | activation [13] -0.0477% [at 6.97 µM] | activation [14] -0.0363% [at 8.39 µM] | activity change, negative = inhibition [17] -6.12% [at 8.39 µM] | activity change, negative = inhibition [15] 3.37% [at 8.39 µM] | activity change, negative = inhibition [16] 3.98% [at 8.38 µM]

CCN(CC)CC1CCCCN1CC(=O)N1c2ccccc2C(=O)Nc2cccnc21 (stereo not given)
inactive: Potency [1] | Potency [2] | Potency [3] | Potency [4] | Potency [5] | Potency [6] | Potency [7] | Potency [8] | Potency [10] | Potency [11] | Potency [12] | Potency [13] | Potency [14] | Potency [17] | Potency [15] | Potency [18] | Potency [19] | Potency [16]

OC/C=C/c1ccccc1
inactive: Potency [1] | Potency [2] | Potency [3] | Potency [4] | Potency [5] | Potency [6] | Potency [7] | Potency [8] | Potency [10] | Potency [11] | Potency [12] | Potency [13] | Potency [14] | Potency [17] | Potency [15] | Potency [18] | Potency [19] | Potency [16]

CCN(CCCc1ccccc1)CCCc1ccccc1
inactive: Potency [1] | Potency [2] | Potency [3] | Potency [4] | Potency [5] | Potency [20] | Potency [7] | Potency [9] | Potency [11] | Potency [13]

CC(=O)OCC1=C(C(=O)O)N2C(=O)[C@@H](NC(=O)CSc3ccncc3)[C@H]2SC1
inactive: Potency [1] | Potency [2] | Potency [3] | Potency [4] | Potency [5] | Potency [6] | Potency [7] | Potency [8] | Potency [10] | Potency [11] | Potency [12] | Potency [13] | Potency [14] | Potency [17] | Potency [15] | Potency [18] | Potency [19]

C=C1CCC2CC1C2(C)C (stereo not given)
inactive: Potency [1] | Potency [2] | Potency [3] | Potency [4] | Potency [5] | Potency [6] | Potency [7] | Potency [8] | Potency [10] | Potency [11] | Potency [12] | Potency [13] | Potency [14] | Potency [17] | Potency [15] | Potency [18] | Potency [19]

CNC(C)=O
inactive: Potency [1] | Potency [2] | Potency [3] | Potency [4] | Potency [5] | Potency [6] | Potency [7] | Potency [8] | Potency [10] | Potency [11] | Potency [12] | Potency [13] | Potency [14] | Potency [17] | Potency [15] | Potency [18] | Potency [19]
